Reference: PubChem BioAssay (NCI)
About 83,000 compounds went through this panel and 20% of them were active in at least one assay; those are over-represented in the sample as a whole.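 Method: cells in 96-well plates; compound added at one concentration; 48 h incubation; percent growth measured; values under 10 scored active.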 A number with no mark means an inactive call. The source made the active and inactive calls.

Legend:
Experiment in all cases: NCI-60 one-dose screen, 48 h (100 = growth as untreated, 0 = no growth, -100 = all killed)
Details in all cases: 10 µM unless noted
T-47D breast = tested on: T-47D breast
BT-549 breast = tested on: BT-549 breast
MDA-MB-435 melanoma = tested on: MDA-MB-435 melanoma
SW-620 colon = tested on: SW-620 colon
MCF7 breast = tested on: MCF7 breast
HCT-116 colon = tested on: HCT-116 colon
HCC-2998 colon = tested on: HCC-2998 colon
KM12 colon = tested on: KM12 colon

| Structure (SMILES) | growth (T-47D breast) | growth (BT-549 breast) | growth (MDA-MB-435 melanoma) | growth (SW-620 colon) | growth (MCF7 breast) | growth (HCT-116 colon) | growth (HCC-2998 colon) | growth (KM12 colon) |
| --- | --- | --- | --- | --- | --- | --- | --- | --- |
| c1ccc2[nH]c(-c3cc(-c4ccc5c(c4)OCO5)n[nH]3)nc2c1 | 40% | 34.5% | 58% | 61.3% | 59.2% | 51.7% | 81.2% | 28.2% |
| CC(=O)O[C@H]1CC[C@]2(C)[C@H]3CC=C4[C@@H]5[C@H](C)[C@@H](C)CC[C@]5(C(=O)NCCNCCNCCN)CC[C@@]4(C)[C@]3(C)CC[C@H]2C1(C)C | 63.8% | 93.7% | 83% | 87.3% | 58.1% | 62.3% | 80% | 86.2% |
| COc1ccc(NC(=O)c2ccc3c(c2)nc(-c2cc4ccccc4[nH]c2=O)n3-c2cc(C(C)(C)C)[nH]n2)cc1 | 78.9% | 84.5% | 92.5% | 102% | 81.3% | 86% | 105% | 90.5% |
| O=C1/C(=C\c2ccc(Br)o2)SC(=S)N1CCc1ccc(O)cc1 | 57.7% | 76.4% | 71.3% | 102% | 33.4% | 77.7% | 119% | 19.5% |
| O=C(NO)c1ccc(Cn2c(=O)n(CCc3ccc(O)cc3)c(=O)c3ccccc32)cc1 | 11.8% | 65.7% | -15.6% (active) | 22.4% | 44.5% | 24.9% | 79% | 22.7% |
| CN(C)c1ccc(C(=O)c2ccc(N(C)C)c(N)c2)cc1N | 21.9% | 31.9% | -32.1% (active) | 10.2% | 15% | 23.6% | 86.1% | 17.7% |
| COc1ccc(-c2nc3c(c(C)nn3-c3ccc(F)cc3)c(=O)[nH]2)cc1 | 20.2% | 76.3% | 74.7% | 74.6% | 73.7% | 48.5% | 98.4% | 84.4% |
| C#CCn1c2c(c3ccccc31)C[C@]1(C)[C@H]3CC[C@@H]4[C@@H]5C(=CCC[C@H]5C(=C)C)CC[C@@]4(C)[C@]3(C)CC[C@H]1C2(C)C | 106% | 100% | 102% | 98.2% | 95.7% | 101% | 102% | 102% |
| CCSc1sc(-c2ccc(C)cc2)nc1[P+](c1ccccc1)(c1ccccc1)c1ccccc1 | -22% (active) | -19.1% (active) | -26.8% (active) | 4.99% (active) | -4.84% (active) | -20.9% (active) | -23.1% (active) | -63.2% (active) |
| CC(C)(C)c1ccc(OP(=S)(N/N=C/c2ccccc2O)Oc2ccc(C(C)(C)C)cc2)cc1 | 70.2% | 89.5% | 72% | 77.7% | 53.8% | 42.9% | 86.2% | 67.2% |
| O=C1c2cc3c(cc2-c2c1c1ccc(Cl)cc1c(=O)n2C[C@H](O)[C@@H](O)[C@H](O)CO)OCO3 | -8.86% (active) | -1.82% (active) | -39.2% (active) | 2.65% (active) | 1.66% (active) | 11.1% | 16.3% | 7.14% (active) |
| Cc1cccc(C)c1NCc1nc(-c2ccccc2)n[nH]1 | 87.8% | 94.8% | 101% | 109% | 88.2% | 98.7% | 101% | 103% |
| COc1ccc(-c2n[nH]nc2-c2cc3ccccc3s2)cc1O | 43.8% | 24.1% | -32.9% (active) | 26.6% | 19.7% | 18.2% | 29.2% | 22.7% |
| C#CCn1c(C)cc(C)c(C#N)c1=O | 101% | 98% | 106% | 104% | 91.5% | 103% | 105% | 101% |
| Cc1ccc(-c2nc([P+](c3ccccc3)(c3ccccc3)c3ccccc3)c(N3C[C@H]4C[C@H](C3)c3cccc(=O)n3C4)o2)cc1 | 38.5% | 56.2% | 44.4% | 85.6% | 67.3% | 88.2% | 71.3% | 43.6% |
| Fc1ccc(NCc2nnc(-c3ccc(Cl)cc3)o2)cc1 | 57% | 77.8% | 94.8% | 90.4% | 55.2% | 53.7% | 98% | 84.8% |
| COC(=O)[C@]12CC[C@@H](C)[C@H](C)[C@@H]1C1=CC[C@@H]3[C@@]4(C)C[C@@H](O)[C@H](O)[C@@](C)(CO)C4=CC[C@@]3(C)[C@]1(C)CC2 | -26.5% (active) | -80.2% (active) | -53.1% (active) | -55.5% (active) | -37.1% (active) | -37.5% (active) | -86.5% (active) | -70.8% (active) |
| Cc1cc(N=O)cc(C(C)(C)C)c1O | 85.4% | 97.7% | 99.4% | 94.8% | 93.6% | 88.1% | 106% | 102% |
| Oc1ccc(CCC2CCCC(CCc3ccc(OCCF)cc3)N2)cc1 (stereo not given) | 72.8% | 96.4% | 99.5% | 112% | 89% | 86% | 88.4% | 104% |
| C/C(=N\Nc1cc(C)c2ccccc2n1)c1ccccn1 | 16.5% | 24.1% | -90.9% (active) | 7.9% (active) | -82.9% (active) | -76.2% (active) | 4.77% (active) | 4.67% (active) |
| CCCCC[C@H]1C/C=C2/C(=O)C(Cl)=C[C@@H]2C/C=C\CCCC(=O)O[C@@H](CCCCC)C/C=C2/C(=O)C(Cl)=C[C@@H]2C/C=C\CCCC(=O)O1 | -20.3% (active) | -52.7% (active) | -16.1% (active) | -41.6% (active) | -42.1% (active) | -98.7% (active) | -88.6% (active) | -73% (active) |
| N#CC1=C(N)Oc2ccc3ccccc3c2C1c1ccccc1 (stereo not given) | 40.8% | 19.8% | -21.6% (active) | 28% | 14.8% | 19.4% | 69.3% | 24.5% |
| Cc1cc(Cl)c2c(N(C)C)cccc2n1 | 94.7% | 98.3% | 106% | 88.7% | 79.3% | 92.3% | 97.1% | 109% |
| CC(C)=CCC/C(C)=C/CC/C(C)=C/CC/C(C)=C/CSC[C@H](NC(=O)CCCCCN1CCN(C)CC1)C(=O)NC1CCCCC1 | 58.3% | 102% | 48.5% | -12.9% (active) | 17% | 6.51% (active) | 63.8% | 81.7% |
| Cn1cc(-c2csc(-c3cn(CCCN4CCCCC4)c4ccc(F)cc34)n2)c2cccnc21 | 92% | 71.3% | 71.3% | 89.7% | 78.6% | 88.2% | 102% | 94% |
| C=C(C)[C@@H]1CC[C@]2(C(=O)N3CCN(CC)CC3)CC[C@]3(C)[C@H](CC[C@@H]4[C@@](C)(CCC(=O)N5CCN(CC)CC5)[C@H](C(=C)C)CC[C@]43C)[C@@H]12 | 59.7% | 78.7% | 70.2% | 49.9% | 46.5% | 24.9% | 75.7% | 54.2% |
| CCN1CCN(C(=O)[C@]23CCC(C)(C)C[C@@H]2C2=CC[C@@H]4[C@@]5(C)C/C(=C/c6ccncc6)C(=O)C(C)(C)[C@@H]5CC[C@@]4(C)[C@]2(C)CC3)CC1 | -2.08% (active) | -5.92% (active) | -29.9% (active) | -54.1% (active) | -53.6% (active) | -92.4% (active) | -68.8% (active) | -39.9% (active) |
| O=C1CCC/C=C\C[C@H]2C=C(Cl)C(=O)/C2=C/C[C@H](CCCCC(F)(F)F)OC(=O)CCC/C=C\C[C@H]2C=C(Cl)C(=O)/C2=C/C[C@H](CCCCC(F)(F)F)O1 | -7.29% [7.5 µM] (active) | -43.8% [7.5 µM] (active) | -14.3% [7.5 µM] (active) | -30.8% [7.5 µM] (active) | -38.9% [7.5 µM] (active) | -93.4% [7.5 µM] (active) | -54.7% [7.5 µM] (active) | -60.3% [7.5 µM] (active) |
| CCN1CCN(C(=O)[C@@]2(C)CC[C@]3(C)CC[C@]4(C)C(=CC(=O)[C@@H]5[C@@]6(C)CC[C@H](OC7C[C@@H](O)[C@@H](O)C(C)O7)C(C)(C)[C@@H]6CC[C@]54C)[C@@H]3C2)CC1 (stereo not given in full) | 82.6% | 87.1% | 20.4% | 36.7% | 24.5% | 1.7% (active) | 37.7% | 30.8% |
| CC1(C)CC[C@]2(C(=O)NCCNCCN)CC[C@]3(C)C(=CC[C@@H]4[C@@]5(C)CCC(=O)C(C)(C)[C@@H]5CC[C@]43C)[C@@H]2C1 | -71.1% (active) | 83.5% | 61% | -78.4% (active) | -23.8% (active) | -54% (active) | 24.5% | 9.99% (active) |
